Results on three molecules are retold here after PubChem BioAssay (EPA / NIEHS).

Assay [1] is described as follows: ATG_GLI_CIS: Attagene CIS-FACTORIAL HepG2 Assay for human Zinc Finger Protein GLI1 (AID 2282945). The conditions noted are these: HepG2, Attagene cis-factorial reporter mRNA, GLI element; actives raise or lower the signal. An outline of the steps: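 HepG2 cells transiently transfected with cis-promoter multiplexed reporter units report endogenous transcription factor activity. After 24 h chemical exposure, reporter mRNA was quantified by RT-PCR, 6-FAM labelling, HpaI digestion and capillary electrophoresis, with bidirectional fitting against DMSO.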

Assay [2] in a line: ATG_GRE_CIS: Attagene CIS-FACTORIAL HepG2 Assay for human Glucocorticoid Response Elements (GRE) (AID 2282947). The note with it: HepG2 GRE cis-reporter, Attagene multiplex mRNA; actives raise or lower the signal. An outline of the steps:
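HepG2 cells transiently transfected with multiple cis-promoter reporter units measure endogenous TF activity; 24 h compound exposure. Reporter mRNA quantified by RT-PCR, FAM labelling, HpaI digestion and capillary electrophoresis; bidirectional fit vs DMSO baseline.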

A short description of assay [3]: ATG_ISRE_CIS: Attagene CIS-FACTORIAL HepG2 Assay for human Interferon Regulatory Factor 1 (IRF1) binding to an Interferon-Stimulated Response Element (ISRE) (AID 2282948). The conditions noted are these: HepG2 ISRE cis-reporter (Attagene), mRNA transcription readout; actives raise or lower the signal. An outline of the steps:
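Transfected HepG2 (multiple reporter transcription units, cis elements) dosed 24 h. RNA → oligo(dT) RT → PCR → 6-FAM primer extension → HpaI → CE. DMSO = negative control/baseline.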

Assay [4] is described as follows: ATG_M_32_CIS: Attagene CIS-FACTORIAL HepG2 Assay for M32 Transcription Factor (Internal Marker) (AID 2282949).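 Also: background control marker of the multiplexed CIS panel rather than a real target.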 The conditions noted are these: HepG2 Attagene cis-factorial M32 reporter, mRNA; actives raise or lower the signal. The method, boiled down: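 Internal background marker read-out: RT-PCR/capillary electrophoresis fluorescence of reporter transcripts from transiently transfected HepG2 cells after 24 h chemical exposure. Activity fitted bidirectionally relative to DMSO negative control.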

Assay [5] is described as follows: ATG_M_06_CIS: Attagene CIS-FACTORIAL HepG2 Assay for M06 Transcription Factor (Internal Marker) (AID 2282950). The conditions noted are these: HepG2 Attagene CIS-FACTORIAL M06 internal marker reporter; actives raise or lower the signal. The method, boiled down: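 Terse: HepG2, transient MRTU transfection (FuGene 6), 24 h dosing; total RNA, oligo(dT) RT, PCR, FAM label, HpaI cut, capillary electrophoresis; bidirectional fit vs DMSO baseline; background-control endpoint.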

Assay [6] deals with Hypoxia-inducible factor 1-alpha (Homo sapiens) (UniProt Q16665). The assay can be described thus: ATG_HIF1a_CIS: Attagene CIS-FACTORIAL HepG2 Assay for human Hypoxia Inducible Factor 1 (HIF1A) (AID 2282951). The note with it: HepG2 Attagene cis-factorial HIF1a reporter transcription; actives raise or lower the signal. An outline of the steps:
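Endogenous-TF cis reporter readout, human HepG2 cells, 24 h incubation; mRNA detected via RT-PCR and capillary electrophoresis fluorescence; DMSO-normalised bidirectional fitting.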

In assay [7] the target is Hepatocyte nuclear factor 6 (Homo sapiens) (UniProt Q9UBC0). The assay can be described thus: ATG_HNF6_CIS: Attagene CIS-FACTORIAL HepG2 Assay for human Hepatocyte Nuclear Factor 6 (HNF6) (AID 2282952). The conditions noted are these: HepG2 Attagene cis-factorial HNF6 reporter transcription; actives raise or lower the signal. The method, boiled down:
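HepG2 cells transiently transfected with cis-element-driven multiplexed reporter units measuring endogenous transcription factor activity. After 24 h exposure, reporter mRNA quantified by RT-PCR, FAM-labelled fragments and capillary electrophoresis; bidirectional fitting versus DMSO.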

Assay [8] deals with Heat shock factor protein 1 (Homo sapiens) (UniProt Q00613). The experiment in a line: ATG_HSE_CIS: Attagene CIS-FACTORIAL HepG2 Assay for human Heat Shock Transcription Factor 1 (HSE) (AID 2282953). The note with it: HepG2 HSE cis-reporter, Attagene RNA transcription; actives raise or lower the signal. An outline of the steps:
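Read-out: fluorescence of reporter-specific RT-PCR fragments separated by capillary electrophoresis. HepG2 carrying transfected cis-element reporter units; 24 h dosing; activity fitted in both directions relative to DMSO baseline.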

Assay [9] is described as follows: ATG_MRE_CIS: Attagene CIS-FACTORIAL HepG2 Assay for human Metal Responsive Element (MRE) (AID 2282954). The conditions noted are these: HepG2 MRE cis-reporter transcription, Attagene multiplex; actives raise or lower the signal. The method, boiled down:
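HepG2 cells transiently transfected with multiple cis-element reporter units measure endogenous MTF1-driven transcription. After 24 h compound exposure, reporter mRNA is quantified by RT-PCR with 6-FAM labelling, HpaI digestion and capillary electrophoresis; bidirectional fits versus DMSO.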

The nature of assay [10]: ATG_PBREM_CIS: Attagene CIS-FACTORIAL HepG2 Assay for human Phenobarbital-responsive Enhancer Module (PBREM) (AID 2282955). The conditions noted are these: HepG2 PBREM cis-reporter, Attagene multiplexed transcription; actives raise or lower the signal. The method, boiled down: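 Readout: reporter mRNA, fluorescent RT-PCR fragments separated by capillary electrophoresis. System: HepG2 transiently transfected with cis-regulated reporter units. Exposure: 24 h. Analysis: bidirectional, DMSO baseline.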

Assay [11] concerns the target Paired box protein Pax-6 (Homo sapiens) (UniProt P26367). The assay can be described thus: ATG_Pax6_CIS: Attagene CIS-FACTORIAL HepG2 Assay for human Paired Box 6 (PAX6) (AID 2282956). The conditions noted are these: HepG2 CIS-FACTORIAL PAX6 reporter transcription, RNA readout; actives raise or lower the signal. The method, boiled down: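 Transient MRTU transfection of HepG2 → compound exposure 24 h → TriZol RNA, oligo(dT) RT → PCR, 6-FAM primer extension, HpaI cut → capillary electrophoresis; activity fitted both directions against DMSO.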

Assay [12] in a line: ATG_PXRE_CIS: Attagene CIS-FACTORIAL HepG2 Assay for human Pregnane X Receptor Element (PXRE) (AID 2282957). The note with it: HepG2 Attagene CIS-FACTORIAL PXRE reporter, mRNA; actives raise or lower the signal. An outline of the steps:
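HepG2 cells transiently transfected with cis-element-driven multiplexed reporter units; after 24 h chemical exposure, reporter mRNA measured by RT-PCR, 6-FAM labelling, HpaI digestion and capillary electrophoresis. Bidirectional fitting relative to DMSO.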

The nature of assay [13]: ATG_PPRE_CIS: Attagene CIS-FACTORIAL HepG2 Assay for human Peroxisome Proliferator-activated Response Element (PPRE) (AID 2282958). The note with it: HepG2 PPRE cis-element reporter, Attagene transcription factor profiling; actives raise or lower the signal. The method, boiled down: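 After human HepG2 hepatoma cells were transiently transfected with cis-promoter reporter constructs, they were exposed to test chemicals for 24 hours. Reporter RNA was then reverse-transcribed, PCR-amplified, FAM-labeled, HpaI-digested and quantified by capillary electrophoresis.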

Assay [14] can be described thus: ATG_RORE_CIS: Attagene CIS-FACTORIAL HepG2 Assay for human RAR-related Orphan Receptor Element (RORE) (AID 2282959). The note with it: HepG2 Attagene cis-factorial RORE reporter, mRNA; actives raise or lower the signal. An outline of the steps:
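Measured here: transcript induction of a cis-regulated reporter in HepG2 cells transiently transfected via FuGene 6. After 24 h, RNA was processed by RT-PCR and fluorescent capillary electrophoresis; DMSO defined baseline activity.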

Assay [15] is described as follows: ATG_Sox_CIS: Attagene CIS-FACTORIAL HepG2 Assay for human SRY-box transcription factor (SOX) (AID 2282960). The conditions noted are these: HepG2 Attagene cis-factorial SOX reporter, mRNA; actives raise or lower the signal. An outline of the steps: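 Using transiently transfected HepG2 cells, reporter transcription driven by cis elements was assessed 24 h after dosing. Signal was fluorescence of capillary-separated RT-PCR products, with DMSO defining baseline activity.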

Assay [16] deals with Transcription factor Sp1 (Homo sapiens) (UniProt P08047). The assay can be described thus: ATG_Sp1_CIS: Attagene CIS-FACTORIAL HepG2 Assay for human Specificity Protein 1 (Sp1) (AID 2282961). The conditions noted are these: HepG2 Sp1 cis-reporter transcription, actives raise or lower the signal. The method, boiled down:
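After transient transfection of HepG2 cells with cis-promoter reporter units and 24 h chemical treatment, reporter transcripts were quantified by RT-PCR and capillary electrophoresis fluorescence. Gain- and loss-of-signal fitted against DMSO.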

Assay [17] is described as follows: ATG_SREBP_CIS: Attagene CIS-FACTORIAL HepG2 Assay for human Sterol Regulatory Element Binding (SREBP) (AID 2282962). The note with it: HepG2 Attagene cis-factorial SREBP reporter, mRNA; actives raise or lower the signal. The method, boiled down: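 Transfected HepG2 (cis-regulated reporter library, endogenous TFs) → compound 24 h → total RNA → oligo(dT) RT → reporter-specific PCR → FAM primer extension, HpaI cut → CE fluorescence. Fit bidirectional vs DMSO.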

Assay [18] concerns the target Signal transducer and activator of transcription 3 (Homo sapiens) (UniProt P40763). The experiment in a line: ATG_STAT3_CIS: Attagene CIS-FACTORIAL HepG2 Assay for human Signal Transducer and Activator of Transcription 3 (STAT3) (AID 2282963). The note with it: HepG2, Attagene cis-factorial STAT3 reporter transcription; actives raise or lower the signal. The method, boiled down: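 HepG2 cells transiently transfected with cis-element-driven multiple reporter transcription units; after 24 h chemical exposure, reporter mRNA measured by RT-PCR, 6-FAM primer-extension labelling, HpaI digestion and capillary electrophoresis. Bidirectional fitting versus DMSO baseline.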

A short description of assay [19]: ATG_TA_CIS: Attagene CIS-FACTORIAL HepG2 Assay for human TA Basal Promoter (AID 2282964). The conditions noted are these: HepG2 Attagene CIS-factorial TA basal promoter reporter; actives raise or lower the signal. The method, boiled down: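 Transfected HepG2, 24 h compound exposure; RNA → RT-PCR → FAM primer extension → HpaI cut → CE fluorescence. Gain/loss-of-signal fitted against DMSO negative control. Background-control readout.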

The nature of assay [20]: ATG_TCF_b_cat_CIS: Attagene CIS-FACTORIAL HepG2 Assay for human T-Cell-Factor with beta-catenin (TCF/b-cat) (AID 2282965). The note with it: HepG2 TCF/beta-catenin cis-reporter transcription, actives raise or lower the signal. An outline of the steps:
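HepG2 cells transiently transfected with multiple cis-promoter-regulated reporter transcription units, so endogenous transcription factor activity is measured. Reporter mRNA read 24 hours after dosing by RT-PCR, fluorescent labelling and capillary electrophoresis; bidirectional fitting against DMSO.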

Activity calls are given as the source filed them. The calls were made as follows: active = hit-call score of the fitted dose curve at least 0.9, where 1 is the maximum; inactive = score below 0.9.

Paired box protein Pax-6 (Homo sapiens), sequence (P26367 whole entry, looked up): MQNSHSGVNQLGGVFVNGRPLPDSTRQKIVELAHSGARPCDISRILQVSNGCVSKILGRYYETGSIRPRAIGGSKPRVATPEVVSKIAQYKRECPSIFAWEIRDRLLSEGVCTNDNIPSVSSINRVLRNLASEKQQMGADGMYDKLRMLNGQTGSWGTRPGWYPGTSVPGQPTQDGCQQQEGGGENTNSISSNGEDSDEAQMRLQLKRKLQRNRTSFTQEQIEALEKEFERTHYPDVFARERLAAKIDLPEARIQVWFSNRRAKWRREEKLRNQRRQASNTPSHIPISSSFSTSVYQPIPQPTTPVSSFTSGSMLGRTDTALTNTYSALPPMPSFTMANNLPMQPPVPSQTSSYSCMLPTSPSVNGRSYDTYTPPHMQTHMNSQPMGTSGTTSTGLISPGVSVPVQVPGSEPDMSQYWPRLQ
Transcription factor Sp1 (Homo sapiens), sequence (P08047 whole entry, looked up): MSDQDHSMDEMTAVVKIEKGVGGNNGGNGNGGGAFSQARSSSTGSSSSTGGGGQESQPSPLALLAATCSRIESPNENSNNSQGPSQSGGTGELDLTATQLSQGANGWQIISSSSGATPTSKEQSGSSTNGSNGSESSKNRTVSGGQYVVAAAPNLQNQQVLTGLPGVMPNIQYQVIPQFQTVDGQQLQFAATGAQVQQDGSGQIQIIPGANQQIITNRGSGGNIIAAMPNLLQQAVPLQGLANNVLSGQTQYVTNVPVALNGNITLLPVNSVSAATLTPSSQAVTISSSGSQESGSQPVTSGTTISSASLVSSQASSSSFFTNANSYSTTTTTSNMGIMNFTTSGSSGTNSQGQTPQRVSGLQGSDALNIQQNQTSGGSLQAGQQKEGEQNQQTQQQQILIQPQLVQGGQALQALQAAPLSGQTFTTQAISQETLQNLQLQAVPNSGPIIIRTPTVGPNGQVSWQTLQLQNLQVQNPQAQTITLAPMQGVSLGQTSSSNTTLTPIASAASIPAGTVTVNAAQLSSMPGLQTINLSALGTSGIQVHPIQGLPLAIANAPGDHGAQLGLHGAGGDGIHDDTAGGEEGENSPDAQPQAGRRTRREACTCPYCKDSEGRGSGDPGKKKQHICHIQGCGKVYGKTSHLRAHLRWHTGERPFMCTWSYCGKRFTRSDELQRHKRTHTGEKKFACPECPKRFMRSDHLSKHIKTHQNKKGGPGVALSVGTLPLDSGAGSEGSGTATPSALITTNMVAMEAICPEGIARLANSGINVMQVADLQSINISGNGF
Hypoxia-inducible factor 1-alpha (Homo sapiens), sequence (Q16665 whole entry, looked up): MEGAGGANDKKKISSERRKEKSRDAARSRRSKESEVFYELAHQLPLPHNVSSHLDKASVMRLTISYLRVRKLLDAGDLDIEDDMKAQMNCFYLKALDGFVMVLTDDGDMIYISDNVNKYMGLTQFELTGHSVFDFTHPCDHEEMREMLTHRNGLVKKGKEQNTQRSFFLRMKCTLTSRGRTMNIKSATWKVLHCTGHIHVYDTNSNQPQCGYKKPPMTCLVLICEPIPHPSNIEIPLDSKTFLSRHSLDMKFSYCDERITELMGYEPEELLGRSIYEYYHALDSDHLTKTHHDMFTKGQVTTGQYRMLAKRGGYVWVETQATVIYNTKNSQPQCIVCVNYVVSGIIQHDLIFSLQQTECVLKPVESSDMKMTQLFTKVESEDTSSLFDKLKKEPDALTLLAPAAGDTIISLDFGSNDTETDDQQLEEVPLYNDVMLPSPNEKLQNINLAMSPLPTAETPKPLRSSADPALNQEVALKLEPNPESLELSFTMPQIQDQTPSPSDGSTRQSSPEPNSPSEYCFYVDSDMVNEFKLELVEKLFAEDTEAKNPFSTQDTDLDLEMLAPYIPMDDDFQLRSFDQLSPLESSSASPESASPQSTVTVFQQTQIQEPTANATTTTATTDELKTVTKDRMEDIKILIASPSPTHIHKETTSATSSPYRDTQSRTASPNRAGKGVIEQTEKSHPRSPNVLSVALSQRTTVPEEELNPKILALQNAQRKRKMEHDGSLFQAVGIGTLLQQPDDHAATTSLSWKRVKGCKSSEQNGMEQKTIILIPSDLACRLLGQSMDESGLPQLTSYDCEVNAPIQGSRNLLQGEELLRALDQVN
Signal transducer and activator of transcription 3 (Homo sapiens), sequence (P40763 whole entry, looked up): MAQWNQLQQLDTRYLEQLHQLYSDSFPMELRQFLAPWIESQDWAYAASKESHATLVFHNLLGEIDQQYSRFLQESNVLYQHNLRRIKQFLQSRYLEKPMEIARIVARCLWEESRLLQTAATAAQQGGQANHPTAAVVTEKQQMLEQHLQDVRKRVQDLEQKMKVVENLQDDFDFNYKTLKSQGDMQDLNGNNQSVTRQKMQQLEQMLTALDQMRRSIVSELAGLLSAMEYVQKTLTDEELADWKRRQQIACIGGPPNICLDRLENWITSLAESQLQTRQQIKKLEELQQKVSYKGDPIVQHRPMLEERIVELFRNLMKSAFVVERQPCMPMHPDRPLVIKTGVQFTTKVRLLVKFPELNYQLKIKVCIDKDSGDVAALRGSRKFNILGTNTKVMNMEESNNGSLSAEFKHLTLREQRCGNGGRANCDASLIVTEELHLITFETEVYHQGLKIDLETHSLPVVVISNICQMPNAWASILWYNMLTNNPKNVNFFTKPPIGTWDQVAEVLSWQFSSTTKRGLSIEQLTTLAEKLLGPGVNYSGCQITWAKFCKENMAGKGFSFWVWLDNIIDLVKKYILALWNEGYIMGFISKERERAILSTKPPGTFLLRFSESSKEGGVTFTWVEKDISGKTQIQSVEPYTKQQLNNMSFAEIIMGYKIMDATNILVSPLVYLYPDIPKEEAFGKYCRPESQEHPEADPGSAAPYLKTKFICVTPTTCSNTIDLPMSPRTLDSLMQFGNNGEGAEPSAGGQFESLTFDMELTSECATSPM
Heat shock factor protein 1 (Homo sapiens), sequence (Q00613 whole entry, looked up, the tested form may be a part): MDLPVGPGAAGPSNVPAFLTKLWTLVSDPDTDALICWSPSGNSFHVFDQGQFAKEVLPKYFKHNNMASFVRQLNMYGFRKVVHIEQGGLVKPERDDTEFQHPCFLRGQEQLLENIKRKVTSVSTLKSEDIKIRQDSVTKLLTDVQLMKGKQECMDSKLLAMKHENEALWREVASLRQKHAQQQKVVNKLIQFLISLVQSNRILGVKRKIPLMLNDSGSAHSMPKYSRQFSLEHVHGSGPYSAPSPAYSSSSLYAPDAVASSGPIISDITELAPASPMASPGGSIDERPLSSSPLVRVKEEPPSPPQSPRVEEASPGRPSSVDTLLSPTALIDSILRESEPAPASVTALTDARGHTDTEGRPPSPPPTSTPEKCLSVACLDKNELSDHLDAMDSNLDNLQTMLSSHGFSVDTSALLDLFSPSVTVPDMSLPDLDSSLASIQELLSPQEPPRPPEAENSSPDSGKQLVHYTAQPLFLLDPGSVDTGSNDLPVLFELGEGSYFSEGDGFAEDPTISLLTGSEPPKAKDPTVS
Hepatocyte nuclear factor 6 (Homo sapiens), sequence (Q9UBC0 whole entry, looked up, the tested form may be a part): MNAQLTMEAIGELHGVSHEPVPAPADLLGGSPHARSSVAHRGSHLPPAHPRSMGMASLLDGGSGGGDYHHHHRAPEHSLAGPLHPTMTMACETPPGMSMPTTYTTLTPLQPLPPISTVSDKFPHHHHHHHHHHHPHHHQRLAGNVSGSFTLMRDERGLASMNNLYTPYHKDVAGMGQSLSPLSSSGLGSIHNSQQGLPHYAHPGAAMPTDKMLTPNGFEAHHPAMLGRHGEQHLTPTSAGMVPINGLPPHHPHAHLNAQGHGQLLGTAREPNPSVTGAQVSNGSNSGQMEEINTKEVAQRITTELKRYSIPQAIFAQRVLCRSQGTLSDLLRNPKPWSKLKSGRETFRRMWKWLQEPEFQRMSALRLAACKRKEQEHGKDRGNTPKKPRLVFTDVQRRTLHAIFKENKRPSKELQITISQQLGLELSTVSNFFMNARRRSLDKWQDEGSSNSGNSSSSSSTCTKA

As for `OCCOc1ccccc1`, the molecule was called inactive in assay [1], in assay [2], in assay [3], in assay [4], in assay [5] and in assay [6]. The result in [7], in [8], in [9], in assay [10], in [11] and in [12] was inactive. The molecule was called inactive in [13], in assay [14], in assay [15], in assay [16], in [17] and in assay [18]. Also, the result in assay [19] and in assay [20] was inactive.
In general, AC50 refers to the concentration giving half of the maximal activity seen. As for `COc1cc(OC)nc(NC(=O)NS(=O)(=O)c2cc(NC=O)ccc2C(=O)N(C)C)n1`, the outcome in assay [1], in assay [2], in assay [3], in assay [4], in [5] and in [6] was inactive. For the same molecule, the call in assay [7], in assay [8], in assay [9], in [10], in assay [11] and in [13] was inactive. Further, the molecule was classed as inactive in [14], in [15], in assay [16], in [17], in assay [18] and in [19]. Besides, the result in [20] was inactive. For the same molecule, the AC50 in [12] is 17.1 µM (active).
For `CNC(=O)Oc1ccccc1OC(C)C`, the outcome in assay [1], in assay [2], in [3], in assay [4], in assay [5] and in [6] was inactive. For the same molecule, the outcome in [7], in [8], in assay [9], in [10], in assay [11] and in assay [12] was inactive. Besides, the outcome in assay [13], in [14], in assay [15], in [16], in assay [17] and in assay [18] was inactive. In addition, the outcome in assay [19] and in assay [20] was inactive.
